Results: PubChem BioAssay
Active and inactive are the calls of the source. Unless noted, how the calls were made is not given here.

Tests used:
[1] = HepG2 liver cancer cell viability effects, profiling panel, resazurin fluorescence, 24 h, PK04 Diversity Set (AID 1172); conditions: higher = more signal
[2] = basal S. cerevisiae growth modulation, no modifier, primary screen, OD600, strain BY4716, 24 h, basal condition (AID 1173); conditions: OD600, 24 h, higher = more signal, called active from +8 up or from −8 down
[3] = MM1S myeloma cell viability, profiling panel, resazurin fluorescence, basal, 24 h, PK04 Diversity Set (AID 1174); conditions: higher = more signal, called active from +8 up or from −8 down;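 further: MM1S multiple myeloma cell line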
[4] = target: Dihydroorotate dehydrogenase (quinone), mitochondrial (Plasmodium falciparum (isolate 3D7)) (UniProt Q08210); experiment: PfDHODH enzyme inhibitors, primary screen, biochemical, C-terminal His tag, absorbance 600 nm (AID 1175); conditions: DCIP absorbance 600 nm, higher = more signal, called active from +8 up or from −8 down;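 further: recombinant parasite enzyme with a five histidine tag at its C terminus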
Sequence of Dihydroorotate dehydrogenase (quinone), mitochondrial (Plasmodium falciparum (isolate 3D7)) (Q08210 whole entry, looked up): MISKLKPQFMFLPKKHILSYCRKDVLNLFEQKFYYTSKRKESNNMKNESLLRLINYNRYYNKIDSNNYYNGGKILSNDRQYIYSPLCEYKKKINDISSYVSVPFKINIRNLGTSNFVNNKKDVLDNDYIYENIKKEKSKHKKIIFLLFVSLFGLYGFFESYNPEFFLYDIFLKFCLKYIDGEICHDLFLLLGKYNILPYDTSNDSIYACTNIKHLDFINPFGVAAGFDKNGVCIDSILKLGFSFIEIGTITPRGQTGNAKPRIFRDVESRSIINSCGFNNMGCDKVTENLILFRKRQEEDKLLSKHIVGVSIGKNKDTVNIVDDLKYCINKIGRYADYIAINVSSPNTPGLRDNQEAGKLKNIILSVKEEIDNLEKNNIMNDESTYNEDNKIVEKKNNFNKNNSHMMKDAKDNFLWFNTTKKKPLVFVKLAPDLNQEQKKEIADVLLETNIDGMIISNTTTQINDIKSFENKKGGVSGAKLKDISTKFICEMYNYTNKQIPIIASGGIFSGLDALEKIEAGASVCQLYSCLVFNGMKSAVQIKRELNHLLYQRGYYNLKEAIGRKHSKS

[5] = P. aeruginosa biofilm formation inhibitors, primary screen, strain PAO1, LB-PBS medium, absorbance 600 nm (AID 1176); conditions: P. aeruginosa PAO1 growth/biofilm, A600, 12 h; higher = more signal
[6] = S. cerevisiae RM11-1a growth modifiers, primary screen, strain RM11-1a, OD600, basal, 24 h (AID 1177); conditions: OD600, 24 h, higher = more signal, called active from +8 up or from −8 down;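 further: cultures grown under basal conditions with no added stressor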
[7] = E. coli acrAB mutant growth effects, primary screen, E. coli filamentation inducers, strain DRC39, OD650, 24 h (AID 1178); conditions: higher = more signal, called active from +8 up or from −8 down;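 further: growth measured as culture turbidity by optical density at 650 nm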
[8] = E. coli acrAB mutant growth effects, primary screen, E. coli filamentation inducers, strain DRC39, OD650, 48 h (AID 1179);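 further: screen aims at cell division blockers that make cells filament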; conditions: E. coli DRC39 delta-acrAB growth, higher = more signal, called active from +8 up or from −8 down
[9] = RPMI8226 myeloma cell viability, profiling panel, resazurin fluorescence, basal, 24 h, PK04 Diversity Set (AID 1180); conditions: higher = more signal;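 further: RPMI8826 multiple myeloma cell line at 5000 cells per well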
[10] = target: E3 ubiquitin-protein ligase XIAP (Homo sapiens) (UniProt P98170); experiment: XIAP binders, primary screen, biophysical, small-molecule microarray, fluorescence 635 nm (AID 1181); conditions: small-molecule microarray binding, higher = more signal;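 further: score merges 667 nm emission and signal to noise over triplicate slides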
Sequence of E3 ubiquitin-protein ligase XIAP (Homo sapiens) (P98170 whole entry, looked up): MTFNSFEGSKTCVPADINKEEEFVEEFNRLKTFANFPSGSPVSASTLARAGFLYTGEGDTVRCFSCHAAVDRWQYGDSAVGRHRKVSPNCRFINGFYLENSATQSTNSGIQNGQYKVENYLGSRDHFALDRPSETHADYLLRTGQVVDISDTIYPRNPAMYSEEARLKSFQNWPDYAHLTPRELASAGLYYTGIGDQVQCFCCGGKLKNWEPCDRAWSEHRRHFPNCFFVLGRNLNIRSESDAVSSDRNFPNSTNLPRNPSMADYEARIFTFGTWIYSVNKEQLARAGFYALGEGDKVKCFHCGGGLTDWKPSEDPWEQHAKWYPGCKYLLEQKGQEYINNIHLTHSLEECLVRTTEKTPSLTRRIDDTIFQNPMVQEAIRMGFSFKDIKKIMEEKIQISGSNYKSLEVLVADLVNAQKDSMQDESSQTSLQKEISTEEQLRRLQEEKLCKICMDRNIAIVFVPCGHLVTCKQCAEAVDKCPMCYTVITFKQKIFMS

[11] = system: XIP peptide (Xip251-270) binding; experiment: small-molecule binders of XIP peptide, primary screen, biochemical, small-molecule microarray, fluorescence 635/667 nm, 0.1 µg/mL protein (AID 1182); conditions: fluorescent protein binding, 635 nm, higher = more signal, called active from +8 up or from −8 down
XIP peptide (Xip251-270) = experiment: small-molecule binders of XIP peptide, primary screen, biochemical, small-molecule microarray, fluorescence 635/667 nm, 0.5 µg/mL protein (AID 1183); conditions: small-molecule microarray binding, fluorescence 635 nm; higher = more signal
[12] = Plasmodium falciparum growth inhibition, primary screen, strain 3D7, DAPI fluorescence, 100 nL (AID 1184);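 further: parasites grown inside human red blood cells in medium with human serum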; conditions: P. falciparum 3D7 growth, 3 d, higher = more signal
[13] = target: Homeobox protein Hox-A13 (Mus musculus) (UniProt Q62424); experiment: inhibitors of HoxA13-DNA binding, primary screen, biochemical, fluorescence polarization, labeled oligonucleotide (AID 1185); conditions: 15 min, higher = more signal, called active from +8 up or from −8 down
Sequence of Homeobox protein Hox-A13 (Mus musculus) (Q62424 whole entry, looked up): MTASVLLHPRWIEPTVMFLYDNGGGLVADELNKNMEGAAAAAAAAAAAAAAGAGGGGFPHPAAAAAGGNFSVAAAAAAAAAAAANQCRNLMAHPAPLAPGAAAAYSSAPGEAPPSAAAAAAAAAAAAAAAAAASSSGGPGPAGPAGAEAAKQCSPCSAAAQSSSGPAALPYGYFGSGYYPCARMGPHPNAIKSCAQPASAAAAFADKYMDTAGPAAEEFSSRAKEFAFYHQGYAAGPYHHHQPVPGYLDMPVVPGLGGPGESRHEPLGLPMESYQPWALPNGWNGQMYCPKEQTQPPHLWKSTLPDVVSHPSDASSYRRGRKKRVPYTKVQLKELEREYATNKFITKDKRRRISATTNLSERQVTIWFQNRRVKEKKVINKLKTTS

| SMILES | z-score [1] | z-score [2] | z-score [3] | composite z-score [4] | z-score [5] | z-score [6] | z-score [7] | z-score [8] | z-score [9] | composite z-score [10] | composite z-score [11] | composite z-score (XIP peptide (Xip251-270)) | z-score [12] | z-score [13] |
| --- | --- | --- | --- | --- | --- | --- | --- | --- | --- | --- | --- | --- | --- | --- |
| C[C@@H]1C=CCC(=O)OC[C@H](C)C(=O)OC[C@H]2O[C@H]1C=C[C@H]2O | 0.0061 | -0.368 (inactive) | 0.313 (inactive) | 0.603 (inactive) | -0.814 (inactive) | 1.14 (inactive) | 0.0992 (inactive) | -0.249 (inactive) | 0.52 | -0.379 | 0.0137 (inactive) | 0.756 | -0.315 | -1.13 (inactive) |
| COC(=O)[C@@H]1CC[C@H](C)[C@@H](c2ccc(C)cc2)N1C(=O)c1ccc(C=NOC[C@@H](O)COCc2ccco2)cc1 | -0.609 | -0.346 (inactive) | -1.06 (inactive) | 0.13 (inactive) | 0.147 (inactive) | 0.0787 (inactive) | 0.462 (inactive) | 0.663 (inactive) | -1.49 | -0.0891 | -0.484 (inactive) | -1.03 | -2.31 | -6.19 (inactive) |
| C#CCCCON=C1C[C@@H](O)[C@@H](O)[C@@H]2[C@@H]3C(=O)N(CCC(=O)OCC)C(=O)[C@@H]3CC[C@@H]12 | -0.0517 | -0.395 (inactive) | -1.01 (inactive) | 0.175 (inactive) | -0.0485 (inactive) | -0.538 (inactive) | 0.122 (inactive) | 0.529 (inactive) | -0.739 | -0.212 | -0.349 (inactive) | 0.365 | 0.165 | -5.09 (inactive) |
| C[C@@H](c1ccccc1)N1C(=O)[C@H]2[C@H]3[C@H](O)[C@H](O)CC(=NOC[C@@H](O)COCc4ccco4)[C@@H]3CC[C@H]2C1=O | -0.52 | 0.984 (inactive) | -0.422 (inactive) | 0.407 (inactive) | 0.176 (inactive) | 0.819 (inactive) | -0.892 (inactive) | -0.41 (inactive) | 0.2 | -0.131 | -0.201 (inactive) | -0.287 | -0.842 | -1.25 (inactive) |
| CO[C@@H]1COC(=O)CCC[C@@H](C)[C@H](OC)COC(=O)CCC[C@H]1C | 0.733 | 1.47 (inactive) | 0.367 (inactive) | -0.0732 (inactive) | -0.667 (inactive) | 1.6 (inactive) | 0.265 (inactive) | -0.65 (inactive) | 0.276 | -0.256 | -0.201 (inactive) | 0.201 | -0.0787 | -1.03 (inactive) |
| C[C@H]1Cc2c(-c3ccccc3)nc3c(c2CO1)CN(CCOc1ccccc1)CC3 | -0.33 | -1.97 (inactive) | 0.0723 (inactive) | -0.0439 (inactive) | 1.17 (inactive) | 0.671 (inactive) | 1.67 (inactive) | -0.176 (inactive) | 0.678 | -0.0599 | 0.15 (inactive) | 0.771 | 1.18 | -5.41 (inactive) |
| CCOC(=O)CCN1C(=O)[C@H]2[C@H]3[C@H](O)[C@H](O)CC(=NOCc4ccccc4)[C@@H]3CC[C@H]2C1=O | -0.0233 | -0.949 (inactive) | -0.406 (inactive) | 0.404 (inactive) | 0.683 (inactive) | -0.172 (inactive) | -0.852 (inactive) | -0.599 (inactive) | -0.103 | 0.0455 | 0.204 (inactive) | 0.635 | 0.226 | -4.34 (inactive) |
| O=C(NN=C1C[C@@H](O)[C@@H](O)[C@@H]2[C@@H]3C(=O)N(c4cccc(Oc5ccccc5)c4)C(=O)[C@@H]3CC[C@@H]12)OCc1ccccc1 | -0.198 | 0.498 (inactive) | 0.243 (inactive) | 0.351 (inactive) | 0.0942 (inactive) | 0.775 (inactive) | -0.134 (inactive) | -0.192 (inactive) | 0.464 | -0.0506 | -0.0987 (inactive) | 0.381 | -0.763 | -4.96 (inactive) |
| CCOC(=O)NN=C1C[C@@H](O)[C@@H](O)[C@@H]2[C@@H]3C(=O)N(CC)C(=O)[C@@H]3CC[C@@H]12 | -0.0886 | 0.398 (inactive) | -0.621 (inactive) | -0.538 (inactive) | -0.331 (inactive) | -0.823 (inactive) | -0.145 (inactive) | -0.325 (inactive) | -0.423 | -0.105 | -0.359 (inactive) | 0.482 | 0.518 | 0.443 (inactive) |
| COC(=O)CC=C[C@@H](C)[C@@H](C=NO[C@@H](C)c1cc(-c2c(C)cc(C)cc2C)no1)OC | -0.295 | -0.408 (inactive) | -0.656 (inactive) | -2.58 (inactive) | -0.728 (inactive) | -0.357 (inactive) | -0.716 (inactive) | -2.26 (inactive) | 0.197 | -0.124 | 0.0164 (inactive) | -0.293 | -1.12 | -3.69 (inactive) |
| CCOC(=O)NN=C1C[C@@H](O)[C@@H](O)[C@@H]2[C@@H]3C(=O)N(C4CCCCC4)C(=O)[C@@H]3CC[C@H]12 | -0.912 | 0.486 (inactive) | -0.74 (inactive) | 0.406 (inactive) | -0.0941 (inactive) | 0.0422 (inactive) | -0.43 (inactive) | -0.358 (inactive) | -0.927 | -0.0246 | 0.67 (inactive) | 0.485 | -1.68 | -1.77 (inactive) |
